Our source for the z-score and composite z-score values is PubChem BioAssay.

Assay [1] can be described thus: optical density shifts of acrAB sulA E. coli – strain DRC41, OD650, 48 h, E. coli filamentation inducer project, primary screen (AID 1152).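 Note: E. coli MC1000 strain DRC41 lacking acrAB efflux pump and sulA.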 Conditions: higher = more signal, called active from +8 up or from −8 down.
Assay [2] can be described thus: probe aLefty1 binding on compound microarray – biochemical, small-molecule microarray, 635/667 nm fluorescence, primary screen (AID 1153).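 Note: score merges spot fluorescence with signal-to-noise ratio from the scanned slide images.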 Conditions: higher = more signal.
Assay [3] is described as follows: plasmodial surface anion channel blockers, osmotic lysis – cell-based, P. falciparum Indochina, OD700, 1 h, primary screen (AID 1154). Conditions: P. falciparum Indochina infected RBC osmotic lysis, higher = more signal, called active from +8 up or from −8 down.
Assay [4] can be described thus: plasmodial surface anion channel blockers, osmotic lysis – cell-based, P. falciparum Indochina, OD700, 2 h, primary screen (AID 1155).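 Note: lysis reports solute entry through the parasite surface anion channel PSAC.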 Particulars: P. falciparum Indochina infected erythrocytes, higher = more signal, called active from +8 up or from −8 down.
Assay [5] is described as follows: changes in parasitized red cell lysis, either direction – P. falciparum Indochina, OD700, 3 h, PSAC antagonist project, primary screen (AID 1156). Particulars: P. falciparum-infected erythrocytes, osmotic lysis, higher = more signal, called active from +8 up or from −8 down.
Assay [6] is described as follows: plasmodial surface anion channel blockers, osmotic lysis – cell-based, P. falciparum Indochina, OD700, 18 h, primary screen (AID 1157). Particulars: P. falciparum Indochina infected erythrocytes, osmotic lysis OD700, 18 h; higher = more signal, called active from +8 up or from −8 down.
The nature of assay [7]: S6 kinase pathway phospho-S6 level changes – cell-based, A549, cytoblot, luminescence, serum-stimulated, primary screen (AID 1158).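 Note: serum-stimulated A549 lung adenocarcinoma cells; signal is phosphorylated S6 detected by cytoblot immunostaining with HRP secondary.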 Particulars: 5 h, higher = more signal.
The target in assay [8] is NADPH oxidase 2 (Homo sapiens) (UniProt P04839). As to the kind of experiment: compounds shifting NOX2 Amplex Red fluorescence – cell-based, HEK293-NOX2, PMA-stimulated, NOX inhibitor project, primary screen (AID 1159). Note: test concentration not given here. Conditions: 45 min, higher = more signal, called active from +8 up or from −8 down.
NADPH oxidase 2 (Homo sapiens), sequence (P04839 whole entry, looked up): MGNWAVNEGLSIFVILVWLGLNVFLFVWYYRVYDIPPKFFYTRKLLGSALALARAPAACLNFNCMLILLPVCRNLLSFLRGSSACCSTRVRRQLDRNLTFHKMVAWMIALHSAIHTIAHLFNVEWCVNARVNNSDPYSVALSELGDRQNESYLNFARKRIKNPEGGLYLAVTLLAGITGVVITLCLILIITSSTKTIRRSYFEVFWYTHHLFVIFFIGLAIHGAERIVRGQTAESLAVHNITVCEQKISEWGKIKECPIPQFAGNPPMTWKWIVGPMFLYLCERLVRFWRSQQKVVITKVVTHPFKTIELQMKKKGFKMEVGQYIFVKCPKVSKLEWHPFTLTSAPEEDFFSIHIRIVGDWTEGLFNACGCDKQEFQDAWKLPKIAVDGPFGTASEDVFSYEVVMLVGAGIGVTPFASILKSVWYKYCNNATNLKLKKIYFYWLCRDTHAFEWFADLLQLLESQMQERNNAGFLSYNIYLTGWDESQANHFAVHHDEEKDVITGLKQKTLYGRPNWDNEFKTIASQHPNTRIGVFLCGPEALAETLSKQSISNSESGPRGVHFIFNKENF
Assay [9] deals with NADPH oxidase 4 (Homo sapiens) (UniProt Q9NPH5). As to the kind of experiment: compounds shifting NOX4 Amplex Red fluorescence – cell-based, HEK293-NOX4, tetracycline-induced, NOX inhibitor project, primary screen (AID 1160). Conditions: HEK293-NOX4, Amplex Red H2O2 fluorescence, 45 min; higher = more signal, called active from +8 up or from −8 down.
NADPH oxidase 4 (Homo sapiens), sequence (Q9NPH5 whole entry, looked up): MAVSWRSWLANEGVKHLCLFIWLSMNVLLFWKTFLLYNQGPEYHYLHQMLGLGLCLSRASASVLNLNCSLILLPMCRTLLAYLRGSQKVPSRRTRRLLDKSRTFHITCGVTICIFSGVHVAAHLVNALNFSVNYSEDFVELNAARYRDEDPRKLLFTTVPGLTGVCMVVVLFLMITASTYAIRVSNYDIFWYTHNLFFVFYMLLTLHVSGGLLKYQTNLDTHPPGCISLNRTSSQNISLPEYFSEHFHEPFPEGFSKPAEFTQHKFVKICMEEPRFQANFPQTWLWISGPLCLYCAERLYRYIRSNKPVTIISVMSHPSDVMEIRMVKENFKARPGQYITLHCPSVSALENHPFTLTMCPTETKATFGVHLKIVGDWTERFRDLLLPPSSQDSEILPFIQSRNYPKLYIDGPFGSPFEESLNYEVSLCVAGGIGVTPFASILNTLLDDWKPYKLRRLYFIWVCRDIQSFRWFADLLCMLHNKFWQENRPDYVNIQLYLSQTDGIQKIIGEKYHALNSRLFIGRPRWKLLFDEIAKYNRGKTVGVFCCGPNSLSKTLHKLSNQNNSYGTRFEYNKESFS
The target of assay [10] is NADPH oxidase 5 (Homo sapiens) (UniProt Q96PH1). As to the kind of experiment: compounds shifting NOX5 Amplex Red fluorescence – cell-based, HEK293-NOX5, NOX inhibitor project, primary screen (AID 1161). Particulars: HEK293-NOX5, ionomycin, 45 min, higher = more signal.
NADPH oxidase 5 (Homo sapiens), sequence (Q96PH1 whole entry, looked up): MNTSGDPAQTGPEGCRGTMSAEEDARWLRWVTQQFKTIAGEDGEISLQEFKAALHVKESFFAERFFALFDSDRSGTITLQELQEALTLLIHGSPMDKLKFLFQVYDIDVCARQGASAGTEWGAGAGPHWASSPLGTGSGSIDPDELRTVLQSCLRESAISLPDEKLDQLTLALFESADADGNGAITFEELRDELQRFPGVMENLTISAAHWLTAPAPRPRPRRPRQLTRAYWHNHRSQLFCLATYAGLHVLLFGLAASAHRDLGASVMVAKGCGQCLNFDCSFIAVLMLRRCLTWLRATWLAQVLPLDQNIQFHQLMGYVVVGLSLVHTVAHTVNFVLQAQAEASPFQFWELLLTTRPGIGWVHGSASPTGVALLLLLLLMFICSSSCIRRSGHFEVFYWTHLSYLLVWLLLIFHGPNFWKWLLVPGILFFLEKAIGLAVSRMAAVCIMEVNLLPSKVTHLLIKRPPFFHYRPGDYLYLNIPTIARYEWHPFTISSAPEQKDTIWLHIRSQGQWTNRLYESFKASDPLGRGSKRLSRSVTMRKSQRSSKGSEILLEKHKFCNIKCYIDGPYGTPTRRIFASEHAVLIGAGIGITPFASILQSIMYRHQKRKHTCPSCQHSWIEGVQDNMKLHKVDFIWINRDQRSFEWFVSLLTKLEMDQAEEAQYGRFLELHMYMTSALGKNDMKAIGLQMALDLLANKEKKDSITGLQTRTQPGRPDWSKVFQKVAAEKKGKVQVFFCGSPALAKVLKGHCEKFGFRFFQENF

Molecules are shown by their SMILES. Active and inactive are the calls of the source.

`CCOc1cc(C(O)C2C=CC3C(=O)N(c4ccccc4)C(=O)C3N2Nc2ccc(C#N)cc2)ccc1O` (stereo not given): the z-score in [1] is -1.17 (inactive); in [3] it was 16.3 (active); in [4], 2.72 (inactive); in assay [5], 0.743 (inactive); in assay [6], 1.27 (inactive); in [7] it was -1.03. For the same compound, the z-score is -2.87 (inactive) in assay [8], -5.02 (inactive) in [9] and -4.31 in assay [10]. The composite z-score in assay [2] worked out at 0.302.
`COCCOC(=O)N1C(=O)[C@@]2(c3cc(C#Cc4ccc(OC)cc4)ccc31)[C@H](c1ccc(O)cc1)N1[C@H](c3ccccc3)[C@H](c3ccccc3)OC(=O)[C@H]1[C@@H]2C(=O)N1CCCCCCC1`: the z-score in assay [1] is -0.329 (inactive); in assay [3], 0.0963 (inactive); in assay [4], 0.0379 (inactive); in assay [5], -1.3 (inactive); in [6] it was -0.0483 (inactive); in [7], -0.307. Also, the z-score is 0.877 (inactive) in assay [8], 0.482 (inactive) in [9] and 0.391 in assay [10]. In addition, the composite z-score in assay [2] turned out to be 2.12.
`COc1ccc(CCN2C(=O)[C@@]3(Cc4ccccc42)c2ccccc2C(=O)N(Cc2ccccc2OC)[C@H]3c2ccc(CO)cc2)cc1`: the z-score was 2.06 (inactive) in assay [1]; 1.96 (inactive) in [3]; -0.373 (inactive) in [4]; -0.217 (inactive) in [5]; -1.29 (inactive) in assay [6]; 3.17 in assay [7]. Besides, the z-score in assay [8] is 0.348 (inactive); in assay [9] it was -0.797 (inactive); in assay [10], 0.327. In addition, the composite z-score in [2] was 0.595.
For the compound `C=C(CCCC)/C(=C/C[C@@H](OC(=O)c1ccncc1)c1ccccc1OCCO)c1cnc2ccccc2c1`, the z-score in [1] is -0.209 (inactive); in [3], 20.2 (active); in assay [4] it was 4.55 (inactive); in [5] it was 1.58 (inactive); in assay [6], 1.12 (inactive); in assay [7] it was 0.759. The results for the z-score in [8], in assay [9] and in [10] were -0.852 (inactive), 0.474 (inactive) and -0.524, respectively. This compound also came in with a composite z-score in [2] of 0.541.
For the compound `NC(N)=NCCCn1cc(CNC(=O)[C@@H](N)Cc2ccccc2)nn1`, the z-score in assay [1] is -0.929 (inactive); in assay [3], -0.174 (inactive); in assay [4], 0.0333 (inactive); in assay [5], -0.561 (inactive); in assay [6] it was 0.36 (inactive); in [7], 0.243. In addition, the z-score in [8] was -2 (inactive); in assay [9] it was 0.227 (inactive); in [10], -0.264. In addition, the composite z-score in assay [2] was -0.0171.
Take `COC(=O)Cn1c(C(=O)N(C)C)cc2c1C[C@H]1CN(C(=O)c3ccccc3)[C@@](Cc3ccc(F)cc3)(C(=O)OC)[C@@H]21`: the z-score is -1.25 (inactive) in [1]; 0.628 (inactive) in [3]; 0.238 (inactive) in assay [4]; 0.13 (inactive) in assay [5]; 0.52 (inactive) in assay [6]; -0.38 in [7]. In addition, the z-score in assay [8] is 0.174 (inactive); in assay [9] it was -0.765 (inactive); in assay [10], -1.26. Moreover, the composite z-score in [2] turned out to be 0.523.
`O=C1NC(=O)C2C1C=CC(C(O)c1c(F)cccc1Cl)N2Nc1ccc(Cl)cc1Cl` (stereo not given): the z-score in assay [1] was -3.86 (inactive); in assay [3], 3.9 (inactive); in [4] it was 0.914 (inactive); in assay [5], -0.87 (inactive); in assay [6], 1.17 (inactive); in [7] it was -1.27. Besides, the z-score in [8] was 0.295 (inactive); in assay [9] it was -5.4 (inactive); in assay [10], -2.57. This compound registered a composite z-score in assay [2] of 0.501.
Regarding `Cc1ccc(S[C@]2(C(=O)NCC(F)(F)F)CC(=O)N(Cc3ccccc3C(F)(F)F)[C@@H]2c2ccc(CO)cc2I)cc1`, the z-score is 0.637 (inactive) in assay [1]; 3.79 (inactive) in assay [3]; 0.853 (inactive) in assay [4]; 1.1 (inactive) in assay [5]; 0.205 (inactive) in assay [6]; -0.142 in assay [7]. For the same compound, the z-score is 2.28 (inactive) in assay [8], -1.06 (inactive) in [9] and 1.94 in assay [10]. In addition, the composite z-score in [2] was -0.135.
With `CC(C)N1C(=O)c2ccccc2[C@@H](C(=O)NC2CC2)[C@@H]1c1ccc(CO)cc1`, the z-score was 0.258 (inactive) in assay [1]; 2.06 (inactive) in assay [3]; -0.0507 (inactive) in assay [4]; -0.0836 (inactive) in assay [5]; -0.307 (inactive) in [6]; 0.167 in assay [7]. Further, the z-score in [8] is 0.393 (inactive); in assay [9], 0.708 (inactive); in [10] it was 0.442. In assay [2], this compound came in with a composite z-score of 0.007.
Take `COc1ccc([Si](C)(C)[C@@H]2[C@@H](CC(=O)N(CCO)Cc3ccccc3)O[C@]3(C(=O)N(c4ccccc4)c4ccccc43)[C@H]2C)cc1`: the z-score in assay [1] is 1.3 (inactive); in [3], 9.05 (active); in assay [4] it was 1.2 (inactive); in assay [5] it was -1.43 (inactive); in [6], 0.303 (inactive); in assay [7] it was 1.73. The z-score in assay [8] was -0.0719 (inactive); in assay [9], 0.574 (inactive); in assay [10], -1.55. For the same compound, the composite z-score in [2] amounted to 0.201.
On to `CN1C(=O)C2C=CC(C(O)c3ccc(F)cc3)N(Nc3ccccc3)C2C1=O` (stereo not given), for which the z-score in assay [1] was -1.69 (inactive); in assay [3], 1.24 (inactive); in assay [4], 1.05 (inactive); in [5] it was 1.45 (inactive); in assay [6], 0.582 (inactive); in assay [7] it was -0.85. In addition, the z-score in assay [8] was -1.41 (inactive); in assay [9], -3.79 (inactive); in assay [10], -3.17. Besides, the composite z-score in assay [2] came out at 0.0711.
